Assay results published in PubChem BioAssay (NCI).
Values joined by “and” are separate entries in the source; they are usually repeats but may differ in a detail not shown here. Equal entries are not always repeated. The panel holds about 79,000 compounds, 15% with a hit somewhere; the sample as a whole holds those more often. Unmarked numbers belong to inactive results. Active and inactive are the calls of the source. Cut-off read from the data, not from the text of the source: active = growth inhibition above about 70%; inactive = the rest.

Key:
[1] = NCI Yeast Anticancer Drug Screen. Data for the rad50 strain (AID 155);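 note: 0% = growth of vehicle-only cultures of the same strain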; details: S. cerevisiae rad50 strain growth inhibition; at 50.0 µM; hits give high values
Procedure, shortened: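 Genetically altered yeast (DNA repair pathway); compound treatment; growth inhibition vs vehicle ctrl.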

[2] = NCI Yeast Anticancer Drug Screen. Data for the mec2-1 strain (AID 157); details: S. cerevisiae mec2-1 strain, at 50.0 µM, hits give high values
Procedure, shortened: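 Yeast mec2-1 mutant treated with compound. Readout: growth inhibition vs vehicle controls.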

[3] = NCI Yeast Anticancer Drug Screen. Data for the sgs1 mgt1 strain (AID 161);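 note: 0% = growth of cultures given vehicle only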; details: S. cerevisiae sgs1 mgt1 strain, at 50.0 µM, hits give high values
Procedure, shortened: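 Mutant yeast exposed to compound; growth scored against vehicle-only wells.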

[4] = NCI Yeast Anticancer Drug Screen. Data for the cln2 rad14 strain (AID 165);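 note: 0% = growth equal to vehicle treated cultures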; details: S. cerevisiae cln2 rad14 strain, at 50.0 µM, hits give high values
Procedure, shortened: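 cln2 rad14 yeast strain; compound exposure; growth inhibition read vs vehicle controls.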

[5] = NCI Yeast Anticancer Drug Screen. Data for the bub3 strain (AID 167); details: S. cerevisiae bub3 mutant strain, at 50.0 µM, hits give high values
Procedure, shortened: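 Yeast carrying a defined mutation is treated with each compound, and growth is compared with that of vehicle-exposed cells to give inhibition.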

[6] = NCI Yeast Anticancer Drug Screen. Data for the mlh1 rad18 strain (AID 175); details: S. cerevisiae mlh1 rad18 strain growth inhibition; at 50.0 µM; hits give high values
Procedure, shortened: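 Yeast w/ defined DNA-repair lesions; compound exposure; growth vs vehicle controls → % inhibition.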

Compound: CC1CC2C(CCC3(C)C2CC2(CC2)C3(C)O)C2(C)CCC(O)CC12O (stereo not drawn)
- growth inhibition [1]: 12.6%
- growth inhibition [2]: 8.55%
- growth inhibition [3]: 19.9%
- growth inhibition [4]: -50%
- growth inhibition [5]: -7.35%
- growth inhibition [6]: 1.9%

Compound: CC(N)C(O)c1ccc(O)cc1 (stereo not drawn)
- growth inhibition [1]: -14%
- growth inhibition [2]: -12%
- growth inhibition [3]: -21.1%
- growth inhibition [4]: -4.95%
- growth inhibition [5]: -39.2%
- growth inhibition [6]: -44%

Compound: Cc1ccc(-n2cnc3c(N(CCCl)CCCl)ncnc32)cc1
- growth inhibition [1]: 10.3%
- growth inhibition [2]: 0.55%
- growth inhibition [3]: -1.45%
- growth inhibition [4]: 5.55%
- growth inhibition [5]: 23.5%
- growth inhibition [6]: -3.15%

Compound: C=CCCOC(=O)CO[N+](=O)[O-]
- growth inhibition [1]: 6.8%
- growth inhibition [2]: -0.7%
- growth inhibition [3]: 5.35%
- growth inhibition [4]: 8.8%
- growth inhibition [5]: -4.25%
- growth inhibition [6]: 4.1%

Compound: O=C(O)CN1C(=O)CN=C(c2ccccn2)c2cc(Cl)ccc21
- growth inhibition [1]: -5.45%
- growth inhibition [2]: -8.6%
- growth inhibition [3]: -23.8%
- growth inhibition [4]: -50.6%
- growth inhibition [5]: -15.3%
- growth inhibition [6]: -17%

Compound: COc1cc2c(cc1O)C(=O)O[C@@H]1CC=C3CCN(C)[C@H]3[C@H]21
- growth inhibition [1]: 3.4%
- growth inhibition [2]: 11.3%
- growth inhibition [3]: -7.3%
- growth inhibition [4]: 7.1%
- growth inhibition [5]: -37.4%
- growth inhibition [6]: 19.8%

Compound: O.O=S(=O)(O)O.[Co+3].[NH2-].[NH2-].[NH2-].[NH2-].[OH-]
- growth inhibition [1]: 31.2%
- growth inhibition [2]: 10.7%
- growth inhibition [3]: 8.6%
- growth inhibition [4]: 29.2%
- growth inhibition [5]: 12.4%
- growth inhibition [6]: 21.5%

Compound: CCOC(=O)C(Br)C(C)C (stereo not drawn)
- growth inhibition [1]: 24.1%
- growth inhibition [2]: 12%
- growth inhibition [3]: 16.1%
- growth inhibition [4]: 24.6%
- growth inhibition [5]: 7.6%
- growth inhibition [6]: 10.5%

Compound: CCCCC(CC)C(=O)O (stereo not drawn)
- growth inhibition [1]: -12.6% and 33.9%
- growth inhibition [2]: -0.3% and 11.5%
- growth inhibition [3]: -1.65% and -1.3%
- growth inhibition [4]: 0.2% and 6%
- growth inhibition [5]: -13.7% and 6.6%
- growth inhibition [6]: -10.7% and 7%

Compound: CC12CCC(O)CC1CCC1C2CCC2(C)C(C3=CC(=O)OC3)CCC12 (stereo not drawn)
- growth inhibition [1]: 7.05%
- growth inhibition [2]: 18.4%
- growth inhibition [3]: 30.6%
- growth inhibition [4]: 12.1%
- growth inhibition [5]: 12.1%
- growth inhibition [6]: 42.5%

Compound: [Cl][Co][Cl].[NH-]CC[NH-].[NH-]CC[NH-]
- growth inhibition [1]: 19.2% and -9.85%
- growth inhibition [2]: 9.3% and 29.6%
- growth inhibition [3]: 25.2% and -4.55%
- growth inhibition [4]: -9.95% and 9.2%
- growth inhibition [5]: 36.7% and 2.4%
- growth inhibition [6]: 37% and -23.4%

Compound: Cc1c2ccccc2c(CNCCSCCCl)c2ccc3ccccc3c12
- growth inhibition [1]: 97.2% (active)
- growth inhibition [2]: 98.5% (active)
- growth inhibition [3]: 98.4% (active)
- growth inhibition [4]: 98.3% (active)
- growth inhibition [5]: 97.5% (active)
- growth inhibition [6]: 98.8% (active)

Compound: C[C@]12C=CC(=O)C=C1CC[C@@H]1[C@@H]2C(=O)C[C@]2(C)C(=O)CC[C@@H]12
- growth inhibition [1]: -11.4%
- growth inhibition [2]: -19.1%
- growth inhibition [3]: 2.05%
- growth inhibition [4]: -1.85%
- growth inhibition [5]: -4.4%
- growth inhibition [6]: 4.95%

Compound: O=[N+]([O-])c1ccccc1-c1ccccc1
- growth inhibition [1]: 24.3%
- growth inhibition [2]: -27.8%
- growth inhibition [3]: 7.05%
- growth inhibition [4]: 13.2%
- growth inhibition [5]: -21.8%
- growth inhibition [6]: 2.25%

Compound: O=C(N1CCCC1)C1(c2cccc(Cl)c2)CCNCC1
- growth inhibition [1]: -26.1%
- growth inhibition [2]: -53%
- growth inhibition [3]: -16.2%
- growth inhibition [4]: 0.25%
- growth inhibition [5]: -28.1%
- growth inhibition [6]: -20.7%

Compound: CCCCCCCCCl
- growth inhibition [1]: 14.7%
- growth inhibition [2]: -4.7%
- growth inhibition [3]: 7.75%
- growth inhibition [4]: 20.1%
- growth inhibition [5]: 8.4%
- growth inhibition [6]: -8.5%

Compound: CC(N)CN.CC(N)CN.[Cl-].[O]=[Os+2]=[O] (stereo not drawn)
- growth inhibition [1]: -31%
- growth inhibition [2]: -13.4%
- growth inhibition [3]: -16.6%
- growth inhibition [4]: 2.05%
- growth inhibition [5]: -16.1%
- growth inhibition [6]: -13.6%

Compound: O=C(O)CN(CCN(CC(=O)O)CC(=O)O)CC(=O)O.[Co+2]
- growth inhibition [1]: 0.25%
- growth inhibition [2]: -3.85%
- growth inhibition [3]: 13.2%
- growth inhibition [4]: 19.1%
- growth inhibition [5]: 16.4%
- growth inhibition [6]: 7.45%

Compound: OC[CH2][Hg][I]
- growth inhibition [1]: 99.8% (active)
- growth inhibition [2]: 99.8% (active)
- growth inhibition [3]: 99.8% (active)
- growth inhibition [4]: 99.8% (active)
- growth inhibition [5]: 99.8% (active)
- growth inhibition [6]: 99.8% (active)

Compound: CCOC(=O)C1C(=O)C(C(=O)OCC)C2c3ccccc3-c3ccccc3C1N2C (stereo not drawn)
- growth inhibition [1]: 29.8%
- growth inhibition [2]: 7.25%
- growth inhibition [3]: 35.2%
- growth inhibition [4]: -7.35%
- growth inhibition [5]: 8.7%
- growth inhibition [6]: 15.7%

Compound: O=C1C=CC=C[C@@H]2C(C3OCCO3)CC[C@H]12.[C-]#[O+].[C-]#[O+].[C-]#[O+].[Fe] (stereo partly drawn)
- growth inhibition [1]: 4.3%
- growth inhibition [2]: 14.8%
- growth inhibition [3]: -7.3%
- growth inhibition [4]: 23.1%
- growth inhibition [5]: 7.5%
- growth inhibition [6]: 4.75%

Compound: COc1cc([C@@H]2c3cc4c(c(O)c3C[C@H]3COC(=O)[C@@H]32)OCO4)cc(OC)c1OC
- growth inhibition [1]: -5.65% and 13.2%
- growth inhibition [2]: 9.3% and 7.85%
- growth inhibition [3]: 2.65% and 2.95%
- growth inhibition [4]: 0.1% and 15.8%
- growth inhibition [5]: 15.4% and 23.4%
- growth inhibition [6]: 28.2% and 30.5%

Compound: O=C1OC(=O)C2C3C=CC(O3)C12 (stereo not drawn)
- growth inhibition [1]: -9.15% and -16.2% and 22.6%
- growth inhibition [2]: -14.2% and -0.8% and -0.1%
- growth inhibition [3]: -25.2% and 3.95% and 14.6%
- growth inhibition [4]: 6% and 1.55% and 10.6%
- growth inhibition [5]: -42.2% and -28.7% and 6.3%
- growth inhibition [6]: -6.4% and -16.8% and 19.6%

Compound: CN(C)CCN=C(N)N[N+](=O)[O-]
- growth inhibition [1]: 1.35%
- growth inhibition [2]: 3.75%
- growth inhibition [3]: -15.4%
- growth inhibition [4]: -96.4%
- growth inhibition [5]: 2.4%
- growth inhibition [6]: -38%

Compound: Cc1ccc(O)c(Cl)c1
- growth inhibition [1]: -1%
- growth inhibition [2]: 5.4%
- growth inhibition [3]: -19.4%
- growth inhibition [4]: -11.7%
- growth inhibition [5]: 0.15%
- growth inhibition [6]: 38%

Compound: O=C(O)CC(S)C(=O)O (stereo not drawn)
- growth inhibition [1]: -19.1%
- growth inhibition [2]: 10.4%
- growth inhibition [3]: -3.7%
- growth inhibition [4]: -38.3%
- growth inhibition [5]: -9.85%
- growth inhibition [6]: 14.6%

Compound: CC(=O)[O-].CC(=O)[O-].CC(=O)[O-].CC(=O)[O-].[Mo+2].[Mo+2]
- growth inhibition [1]: -6.5%
- growth inhibition [2]: 2.1%
- growth inhibition [3]: 0.1%
- growth inhibition [4]: 3.25%
- growth inhibition [5]: 1.85%
- growth inhibition [6]: 5.6%

Compound: Cn1c(O)c(C(=O)NC2CCCCC2)c(=O)n(C)c1=S
- growth inhibition [1]: -6.1%
- growth inhibition [2]: 12.2%
- growth inhibition [3]: 18.9%
- growth inhibition [4]: 27.6%
- growth inhibition [5]: 8.5%
- growth inhibition [6]: 13.1%

Compound: O=C(O)[C@@H]1C2CCC(C[C@@H]1O)N2C(=O)c1ccccc1 (stereo partly drawn)
- growth inhibition [1]: -12.8%
- growth inhibition [2]: -3.55%
- growth inhibition [3]: 2.85%
- growth inhibition [4]: -33.5%
- growth inhibition [5]: -15.4%
- growth inhibition [6]: -1.2%

Compound: CCCCN1COC2CCCCC21 (stereo not drawn)
- growth inhibition [1]: 20.6%
- growth inhibition [2]: -13.2%
- growth inhibition [3]: -43.2%
- growth inhibition [4]: -12.6%
- growth inhibition [5]: -44.4%
- growth inhibition [6]: -32.9%

Compound: COC1OC2COc3ccccc3OC2C(N=C(N)N[N+](=O)[O-])C1OS (stereo not drawn)
- growth inhibition [1]: -0.8%
- growth inhibition [2]: -7.55%
- growth inhibition [3]: 2.15%
- growth inhibition [4]: -24.7%
- growth inhibition [5]: -3.15%
- growth inhibition [6]: 11.3%

Compound: CC1C2Cc3ccc(O)cc3C1(C)CCN2C (stereo not drawn)
- growth inhibition [1]: 37%
- growth inhibition [2]: 29.6%
- growth inhibition [3]: 30.6%
- growth inhibition [4]: 17.6%
- growth inhibition [5]: 35%
- growth inhibition [6]: 16.1%

Compound: COc1cc(C(=O)OC(C)CC2(c3ccccc3)C(=O)NC(=O)NC2=O)cc(OC)c1OC (stereo not drawn)
- growth inhibition [1]: 2.75%
- growth inhibition [2]: -3.4%
- growth inhibition [3]: 24.1%
- growth inhibition [4]: 1.75%
- growth inhibition [5]: 3.05%
- growth inhibition [6]: -6.8%

Compound: CC(=O)O[C@H]1C(=O)[C@@]2(C)C(C(OC(=O)c3ccccc3)[C@]3(O)C[C@H](OC(=O)C(OC(=O)CCCC(=O)NCCCN(C)C)C(NC(=O)c4ccccc4)c4ccccc4)C(C)=C1C3(C)C)C1(OC(C)=O)COC1C[C@@H]2O (stereo partly drawn)
- growth inhibition [1]: -1.1%
- growth inhibition [2]: -0.35%
- growth inhibition [3]: 3.8%
- growth inhibition [4]: -10.3%
- growth inhibition [5]: -0.95%
- growth inhibition [6]: 7.35%

Compound: CCCCCCCCCCCCCCCC[As]1c2ccccc2Nc2ccccc21
- growth inhibition [1]: 4.4%
- growth inhibition [2]: 16.7%
- growth inhibition [3]: 7.05%
- growth inhibition [4]: 81.3% (active)
- growth inhibition [5]: 7.45%
- growth inhibition [6]: 28.5%

Compound: ClCCn1c(/C=C/c2nc3ccccc3n2CCCl)nc2ccccc21
- growth inhibition [1]: 26.1%
- growth inhibition [2]: 5.8%
- growth inhibition [3]: 6.1%
- growth inhibition [4]: -32.1%
- growth inhibition [5]: -3.65%
- growth inhibition [6]: 20.6%

Compound: NC(N)=NCCCCCCCCCCN=C(N)N
- growth inhibition [1]: 0.45%
- growth inhibition [2]: -20.2%
- growth inhibition [3]: -6.05%
- growth inhibition [4]: 8.4%
- growth inhibition [5]: -2.35%
- growth inhibition [6]: -10.3%

Compound: Cc1cc(N(CCCl)CCCl)ccc1C=N/C(C#N)=C(\N)C#N
- growth inhibition [1]: 2.05%
- growth inhibition [2]: -9.05%
- growth inhibition [3]: -4.8%
- growth inhibition [4]: -8.6%
- growth inhibition [5]: -1.9%
- growth inhibition [6]: -4.85%
